Test results taken from PubChem BioAssay (NCI).
Where “and” joins values, the source holds several entries; their conditions need not be identical. Equal values may be shown once. The panel holds about 83,000 compounds, 20% with a hit somewhere; the sample as a whole holds those more often.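 Negative percent growth values reflect cell death: -40 means 40% of the cells present at the start died, and -100 means all died.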 More than one record can exist for a structure, and the calls need not agree. Calls of active or inactive are those of the source.

Tested on: NCI-H522 lung
Test: NCI-60 one-dose screen, 48 h (100 = growth as untreated, 0 = no growth, -100 = all killed)
Details: 0.25 µM
Method: Growth inhibition of the NCI-H522 human Non-Small Cell Lung tumor cell line is measured as a screen for anti-cancer activity. Cells are grown in 96 well plates and exposed to the test compound for 48 hours. Compounds are tested at a single concentration, which is 10^-5 M for most compounds. The reported endpoint is percent growth (GI% or GIPRCNT), where numbers from 0 - 100% represent growth inhibition, and numbers from -100% - 0 represent cell death. For example, a value of 40 represents 60% growth inhibition. A value of 0 means no net growth occurred over the course of the experiment. A value of -40 indicates 40% of cells at the beginning of the experiment died by the end of the experiment. A value of -100 means all cells are dead at the end of the experiment.
NCI-60 Human Tumor Cell Lines Screen was performed using the standard one-dose NCI protocol, which is described in more detail at https://dtp.cancer.gov/discovery_development/nci-60/default.htm.
Compounds with GIPRCNT values below 10 were considered active. Activity score was based on GIPRCNT using the following formula: […]
Score is 0 for GIPRCNT values of 100 or above, 50 for GIPRCNT values of 0, and 100 for GIPRCNT values of -100.

Structure (SMILES)	growth
CCCCCCCCCCCCCCCc1ccc(Cl)c(O)c1Cl (tested in a mixture with another compound)	12.1% (inactive)

Same assay, conditions: 10 µM

Structure (SMILES)	growth
CCCCCCCCCCCCCCCc1ccc(Cl)c(O)c1Cl (tested in a mixture with another compound)	83.1% (inactive)
CC#C[C@]1(O)CC[C@H]2[C@@H]3CCC4=CC(=O)CCC4=C3[C@@H](c3ccc4c(c3)OCO4)C[C@@]21C	62.4% (inactive)
Cc1[nH]c(-c2nc3ccccc3[nH]2)c(C)c1C(=O)NC(C)C1CCCCC1 (stereo not given)	80.9% (inactive)

Same assay, conditions: 10 µM unless noted

Structure (SMILES)	growth
Cc1nn(-c2ccc(Cl)cc2)c2ncnc(N/N=C/c3ccccc3O)c12	23.3% (inactive)
NC(=O)c1ccccc1OCC(O)CO (stereo not given)	98.4% (inactive)
CNc1cc(-c2cccc(OC(F)(F)F)c2)nc2ccc(N3CCCC3)cc12	32.2% (inactive) and -63.9% (active) and -35.6% (active)
N=C1N=C(N)CS1	103% (inactive)
Cc1cccc(/C=C\C(=O)c2ccccc2)c1	95.3% (inactive)
COc1cc(-c2nccc3cc4c(cc23)OCO4)cc(OC)c1OC	-0.618% (active)
O=C(Cc1cccc2ccccc12)N/N=C/c1ccc2c(c1)CCC2	23.5% (inactive)
CN1C(=O)C(N=Nc2ccc([N+](=O)[O-])cc2)SC1=S (stereo not given)	52.9% (inactive) and 68.1% (inactive)
Cn1c(=O)c2[nH]c(CCCCCCCCc3nc4ccccc4[nH]3)nc2n(C)c1=O	72.8% (inactive)
OCCN1CCN(CCO)CC1	98.6% (inactive) and 87.9% (inactive) and 108% (inactive)
Nc1ccc2[nH]c(-c3ccccc3)cc(=O)c2c1	71.3% (inactive)
c1ccc(N(c2ccccc2)c2ccccc2)cc1	95.9% (inactive)
Cc1ccc(-c2noc(C)n2)cc1	99.3% (inactive)
Cc1ccc(NCSc2ccc(Cl)cc2)cc1	29% (inactive) and 47.1% (inactive)
CC1(C)[C@@H](OC(=O)CCC(=O)O)CC[C@]2(C)[C@H]3C(=O)C=C4[C@@H]5C[C@@](C)(C(=O)O)CC[C@]5(C)CC[C@@]4(C)[C@]3(C)CC[C@@H]12	86.5% (inactive) and -40.5% (active)
COC(=O)c1nc(N)nc(C(=O)OC)c1C(=O)c1ccc(OC)cc1	100% (inactive) and 55.7% (inactive)
CC(=O)c1ccc2c(c1)N(CCCN1CCN(CCO)CC1)c1ccccc1S2	67.3% (inactive) and 35.3% (inactive)

Structure (SMILES)	growth
CCCCCCCCCCCCCCCc1cc(O)ccc1N	-22.4% (active) and -23.6% (active)
CCN(CC)CCNc1cc(-c2cccc(OC(F)(F)F)c2)nc2ccc(N3CCCC3)cc12	60.8% (inactive) and -30.5% (active) and 23% (inactive)
CCOC(=O)c1c(C)oc(C)c(C(=O)OCC)c1=O	109% (inactive) and 94.9% (inactive)
CCN(CC)CCOc1ccc2c(c1)C(=O)c1cc(OCCN(CC)CC)ccc1-2	99.6% (inactive) and 69.6% (inactive)
CC(C)(C)c1ccc(O)c(CNC2CCCCC2)c1	102% (inactive) and 84.8% (inactive)
OC(CSc1ccccc1)CN1CCN(c2cccc(Cl)c2)CC1 (stereo not given)	104% (inactive) and 83.7% (inactive)
O=[N+]([O-])c1ccc(/C=N\NC(=S)Nc2ccc(F)cc2)cc1	95% (inactive) and 104% (inactive)
Cc1ccc(S(=O)(=O)NCN2C(=O)c3ccccc3C2=O)cc1	103% (inactive)
CNC(=O)c1cccnc1	91.4% (inactive)
CCC(C)C1(C2CCCC2)NC(=O)NC1=O (stereo not given)	77.2% (inactive) and 105% (inactive)
COc1cc(/C=N/Nc2nc3c([nH]2)c(=O)n(C)c(=O)n3C)ccc1O	87.8% (inactive) and 95.7% (inactive)
OC1CCC(Oc2cccc3cnc(Nc4ccc5nc[nH]c5c4)nc23)CC1 (stereo not given)	-21.9% (active) and 54% (inactive)
COc1ccc(/C(C#N)=C/c2ccccn2)cc1	98.1% (inactive) and 103% (inactive)
COc1ccc(-c2ncnc3c2ncn3C/C=C/CCl)cc1	48.5% (inactive) and 55.5% (inactive)
CN(C)c1ccc2nc3ccc(N)cc3[n+](-c3ccccc3)c2c1	14.1% (inactive)
O=C(N/N=C/c1ccc2c(c1)OCO2)c1ccncc1	77.8% (inactive) and 96.3% (inactive)
COc1ccccc1NC(=O)OCC#CCOC(=O)Nc1ccccc1OC	80.2% (inactive) and 76.8% (inactive)

Same assay, conditions: 100 µM

Structure (SMILES)	growth
CC#C[C@]1(O)CC[C@H]2[C@@H]3CCC4=CC(=O)CCC4=C3[C@@H](c3ccc4c(c3)OCO4)C[C@@]21C	-37.9% (active)
Cc1[nH]c(-c2nc3ccccc3[nH]2)c(C)c1C(=O)NC(C)C1CCCCC1 (stereo not given)	-36.1% (active)
